Screening results from PubChem BioAssay.
An excerpt weighted towards active compounds, which were near 19% of everything screened.
KB-V1 MDR tox = KB-V1 MDR subline cytotoxicity | AID 1347076 | KB-V1 MDR cells viability, CellTiter-Glo, 72 h | Potency, µM (highest dose often 46.1 µM), hits mostly cytotoxic | 400,000 tested, 3.4% active; also: nearly all actives have a fitted effect of over 60% in size
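Cytotoxicity via CellTiter-Glo luminescence after 72 h compound exposure at 37 degrees C. Cells: drug-selected KB-V1 line, DMEM phenol-red free plus 10% FBS. Compounds tested at multiple concentrations; normalized data fitted to concentration-effect curves.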
TDP1 cell CPT = DT40-hTDP1 cell growth loss with CPT; chicken DT40 Tdp1-/-;hTDP1 cells + 20 nM CPT, ATP luminescence, 48 h; Potency, µM (highest dose often 46.2 µM), usual class: inhibitors; 420,000 tested, 12% active; AID 686979; also: nearly all actives have a fitted effect of over 55% in size
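Chicken DT40 Tdp1-/- cells complemented with human TDP1, 400 cells/well, exposed to compounds plus 20 nM camptothecin for at least 48 h at 37 C; viability read as ATP content by CellTiter-Glo luminescence.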
TDP1 cell noCPT = qHTS for Inhibitors of human tyrosyl-DNA phosphodiesterase 1 (TDP1): qHTS in cells in absence of CPT; DT40 Tdp1-/- hTDP1 cells, no CPT, ATP luminescence, 48 h; Potency, µM (top dose mostly 46.2 µM), actives largely listed as inhibitors; 420,000 tested, 15% active; also: nearly all actives have a fitted effect of over 55% in size
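Luminescent ATP content (CellTiter-Glo) served as the growth readout. Knockout chicken DT40 cells expressing human TDP1 were exposed to compounds without camptothecin for a minimum 48 hr at 37 °C.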
HT1080 IDH1KD tx = HT-1080 IDH1 knockdown cell toxicity (counter line); Potency, µM (highest dose often 46.1 µM), usual class: cytotoxic; 360,000 tested, 2% active; HT-1080 IDH1 knockdown viability, ATP luminescence, 48 h
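After a 2 h attachment period, IDH1KD HT-1080 cells took pin-transferred compound for 48 h at 37 °C; ATP-based luminescence after 10 min room-temperature reagent incubation reported viability.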
KB-3-1 cytotox = KB-3-1 parental cell cytotoxicity; Potency, µM (titrated, usually from 46.1 µM), hits mostly cytotoxic; KB-3-1 viability, CellTiter-Glo ATP luminescence, 72 h; AID 1347075; 400,000 tested, 1.4% active; also: nearly all actives have a fitted effect of over 60% in size
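Here the drug-naive KB-3-1 line serves as comparator for MDR sub-line selectivity; cells received compound titrations, 72 h at 37 °C, then CellTiter-Glo readout.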
HT1080NT lethal = kills 2HG-producing HT-1080-NT fibrosarcoma cells; 360,000 tested, 1.6% active; Potency, µM (series often up to 46.1 µM), usual class: cytotoxic; HT-1080-NT fibrosarcoma viability, CellTiter-Glo ATP luminescence, 48 h; AID 686970;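 also: NT is the 2HG producing partner of a matched IDH1 knockdown line; nearly all actives have a fitted effect of over 55% in size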
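Toxicity toward the 2HG-producing NT line was scored as %Activity, normalised to DMSO and no-cell wells, from CellTiter-Glo luminescence after 48 hours' treatment.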
Of the large screens only hits and unclear results are named; the others gave an inactive call; ! = not confirmed by another sample. Calls follow the shape of the dose curve; as a rule, active = well fitted curve in the direction sought with a large enough effect; inconclusive = small, poorly fitted or top-dose-only effect, or another doubt; inactive = no such curve, though single readings can be large; an effect the other way counts as inactive or inconclusive.

CCNC(=S)N/N=C/c1sc(N2CCCCC2)nc1-c1cccs1	TDP1 cell CPT inconclusive, TDP1 cell noCPT inconclusive
C=CCn1c(C)cc(C(=O)COc2ccc(N(C)S(=O)(=O)c3ccc(NC(C)=O)cc3)cc2)c1C	TDP1 cell CPT 9.2µM, TDP1 cell noCPT 5.8µM, HT1080 IDH1KD tx inconclusive
OCCOCCNc1ncnc2sc(-c3ccccc3)cc12	KB-V1 MDR tox inconclusive, TDP1 cell CPT inconclusive, TDP1 cell noCPT inconclusive, KB-3-1 cytotox inconclusive
COc1ccc(C(=O)O)cc1S(=O)(=O)Nc1ccc(N2CCCCC2)cc1	KB-V1 MDR tox inconclusive
CSCCC(NS(=O)(=O)c1ccc(Cl)cc1)C(=O)OCC(=O)N1CCCc2ccccc21 (stereo not given)	TDP1 cell CPT 23µM, TDP1 cell noCPT 18µM
CSc1ccc(Cn2c(C)c(C(=O)NCc3ccc(F)cc3)sc2=O)cc1	KB-V1 MDR tox inconclusive, TDP1 cell CPT 23µM, TDP1 cell noCPT inconclusive, KB-3-1 cytotox inconclusive
O=C(Nc1ccccc1C(F)(F)F)C1CCN(C(=O)Cc2ccccc2)CC1	KB-V1 MDR tox inconclusive
CC(/C=N/n1cnnc1)=C\c1ccccc1	KB-V1 MDR tox 1.8µM, KB-3-1 cytotox 5.2µM
CCCNC(=O)c1cc(C2CCCCN2S(=O)(=O)c2cccc3cccnc23)on1 (stereo not given)	TDP1 cell CPT inconclusive
Cc1onc(-c2ccccc2)c1C(=O)NNC(=S)NC(=O)/C=C/c1cccs1	KB-V1 MDR tox inconclusive, TDP1 cell CPT 16.4µM, TDP1 cell noCPT 23.1µM, HT1080 IDH1KD tx inconclusive, KB-3-1 cytotox inconclusive, HT1080NT lethal inconclusive
CSc1ccccc1NC(=O)COC(=O)c1ccc(-n2nc(C)cc2C)cc1	none (no result: KB-V1 MDR tox, KB-3-1 cytotox)
COC(=O)CC1COc2ccccc2N1C(=O)/C=C/c1ccccc1 (stereo not given)	TDP1 cell CPT inconclusive, TDP1 cell noCPT inconclusive
O=C(Nc1ccc(Br)cc1)C1OCCc2ccccc21 (stereo not given)	none
O=C(Nc1ccc2c(c1)OCCO2)C(c1ccnc2ccccc12)N1CCN(C/C=C/c2ccccc2)CC1 (stereo not given)	KB-V1 MDR tox inconclusive, TDP1 cell CPT inconclusive, TDP1 cell noCPT 23µM, HT1080 IDH1KD tx 15µM, KB-3-1 cytotox inconclusive, HT1080NT lethal inconclusive
Cc1ccc(S(=O)(=O)NN=C2CCCc3ccccc32)cc1	KB-V1 MDR tox inconclusive, TDP1 cell noCPT inconclusive
CN(C)c1ccc(NC(=O)Cn2cc(S(=O)(=O)Cc3ccccc3Cl)c3ccccc32)cc1	TDP1 cell CPT inconclusive, TDP1 cell noCPT 8.2µM (no result: KB-V1 MDR tox, HT1080 IDH1KD tx, KB-3-1 cytotox, HT1080NT lethal)
COc1cc(NC(=O)c2ccc(C)c(Cl)c2)ccc1NC(=O)c1cc2ccccc2o1	TDP1 cell CPT inconclusive, TDP1 cell noCPT inconclusive (no result: HT1080 IDH1KD tx, HT1080NT lethal)
CCCc1cn(CC(C)n2c(=O)c3ccccc3n2Cc2cc(C(C)C)no2)nn1 (stereo not given)	none
Cc1nn(C)c(Cl)c1CN1CCCC(C(=O)Nc2ccc(-c3cscn3)cc2)C1 (stereo not given)	TDP1 cell CPT 16µM, TDP1 cell noCPT inconclusive (no result: KB-V1 MDR tox, KB-3-1 cytotox)
CC1CCN(C(=O)CSc2nc(N)c3c4c(sc3n2)CN(C)CC4)CC1	TDP1 cell CPT inconclusive, TDP1 cell noCPT 21µM
Cc1noc(C)c1C(=O)N1CCC2(CCN(Cc3ccncc3)CC2)CC1	none (no result: KB-V1 MDR tox, HT1080 IDH1KD tx, KB-3-1 cytotox, HT1080NT lethal)
CCOC(=O)c1c(NC(=O)c2ccoc2C)sc(C)c1C	KB-V1 MDR tox inconclusive, TDP1 cell noCPT 20.6µM, KB-3-1 cytotox inconclusive
Cc1ccccc1NC(=O)c1cccc(N2C(=O)C3C4CCC(C4)C3C2=O)c1 (stereo not given)	KB-V1 MDR tox 23µM, HT1080NT lethal inconclusive
CCCCN(C)CC(O)Cn1cc(/C=C/C(=O)c2cccs2)c2ccccc21 (stereo not given)	KB-V1 MDR tox inconclusive, TDP1 cell CPT 18µM, TDP1 cell noCPT inconclusive, KB-3-1 cytotox inconclusive
O=C(CSc1ccc(Cl)cc1)Nc1cccc(-c2nc3ccccc3[nH]2)c1	TDP1 cell CPT 9.2µM, TDP1 cell noCPT 10.3µM, HT1080 IDH1KD tx inconclusive
CCCCn1nnnc1C(c1ccccc1)N1CCN(c2ccc(C(F)(F)F)cn2)CC1 (stereo not given)	KB-V1 MDR tox inconclusive, TDP1 cell CPT inconclusive, TDP1 cell noCPT 18µM, HT1080 IDH1KD tx inconclusive, KB-3-1 cytotox inconclusive
O=C(c1cnccn1)N1CCC2(CC1)CN(c1ccccn1)C2	none (no result: KB-V1 MDR tox, HT1080 IDH1KD tx, KB-3-1 cytotox, HT1080NT lethal)
COc1ccc(C(=O)N2CCN(c3ccc(C)cc3C)CC2)cc1OC	TDP1 cell CPT 21µM, TDP1 cell noCPT 26µM
Cn1nnnc1SCC(=O)Nc1nc(-c2ccc(F)c(F)c2)cs1	TDP1 cell CPT inconclusive, TDP1 cell noCPT inconclusive
COc1cc(NC(=O)[C@H]2CCCN2S(=O)(=O)c2cccc3cccnc23)cc(OC)c1OC	KB-V1 MDR tox inconclusive, TDP1 cell CPT 15µM, TDP1 cell noCPT inconclusive
O=C(c1cc2sccc2n1Cc1ccccc1)N1CCCc2ccccc21	TDP1 cell CPT inconclusive, TDP1 cell noCPT inconclusive
COC(=O)c1ccccc1NC(=O)CSc1ncn[nH]1	none
COc1cc(C(O)c2nc(-c3cccc4cccnc34)cs2)ccc1F (stereo not given)	TDP1 cell CPT inconclusive, TDP1 cell noCPT inconclusive
NC(=NCCc1ccccc1)NS(=O)(=O)c1ccc2ccccc2c1	none
CC1CN(C(=O)c2ccccc2Oc2ccccc2)CC(C)O1 (stereo not given)	TDP1 cell noCPT inconclusive, KB-3-1 cytotox 21µM
Cc1ccc(S(=O)(=O)NCC(c2ccc3c(c2)OCO3)N2CCN(c3ccccc3)CC2)cc1 (stereo not given)	TDP1 cell CPT inconclusive, TDP1 cell noCPT inconclusive
OCCNCCCOc1ccc(Cl)cc1Br	TDP1 cell CPT inconclusive, TDP1 cell noCPT 29µM
O=c1c2ccccc2nc(-c2ccccc2)n1CCCN1CCOCC1	none
CN(C)c1cccc(N2CCN(c3nn4c(=O)c5ccccc5nc4s3)CC2)c1	none (no result: TDP1 cell CPT, TDP1 cell noCPT, HT1080 IDH1KD tx, HT1080NT lethal)
NC(=O)NC(=O)CN1C(=O)NC2(CCOc3ccccc32)C1=O (stereo not given)	none
CCC(C)NC(=O)C1c2ccccc2C(=O)N1Cc1cc(OC)ccc1OC (stereo not given)	KB-V1 MDR tox 7.3µM
COc1cccc(NC(=O)C(=O)NCC(c2ccc3c(c2)OCO3)N2CCOCC2)c1 (stereo not given)	TDP1 cell CPT inconclusive, TDP1 cell noCPT 16µM (no result: HT1080 IDH1KD tx, HT1080NT lethal)
COc1ccc(CNC(=O)OC23CN(C(=O)OC(C)C)N(C(=O)OC(C)C)CC2(O)CN(S(=O)(=O)c2ccc(C)cc2)C3)cc1OC (stereo not given)	TDP1 cell CPT inconclusive, TDP1 cell noCPT inconclusive
COc1ccccc1NS(=O)(=O)c1ccc2nc(CCl)[nH]c2c1	TDP1 cell CPT inconclusive, TDP1 cell noCPT inconclusive, HT1080 IDH1KD tx inconclusive
